The panel holds about 83,000 compounds, 20% with a hit somewhere; the sample as a whole holds those more often.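 Cells were grown in 96-well plates and exposed to the test compound at a single concentration for 48 hours; results are reported as percent growth, with values below 10 considered active.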 Unmarked numbers belong to inactive results. Activity calls are given as the source filed them.

Holding throughout (assay): NCI-60 one-dose screen, 48 h (100 = growth as untreated, 0 = no growth, -100 = all killed)
In one experiment the test system is HT29 colon. Conditions: 10 µM unless noted.
The subject of a further experiment is SNB-75 CNS. As to conditions: 10 µM unless noted.
For another experiment, the system named is U251 CNS. As to conditions: 10 µM unless noted.
The test system of the next experiment is PC-3 prostate. Conditions: 10 µM unless noted.
The next experiment has as its system SK-MEL-5 melanoma. As to conditions: 10 µM unless noted.
The test system of a further experiment is UACC-62 melanoma. As to conditions: 10 µM unless noted.
The subject of the next experiment is LOX IMVI melanoma. As to conditions: 10 µM unless noted.
In another experiment the test system is SK-MEL-28 melanoma. As to conditions: 10 µM.
A further experiment relates to SK-MEL-2 melanoma. As to conditions: 10 µM unless noted.
In a further experiment the test system is EKVX NSCLC. Conditions: 10 µM unless noted.
Another experiment has as its system SN12C renal. As to conditions: 10 µM unless noted.
A further experiment concerns UO-31 renal. As to conditions: 10 µM unless noted.
The subject of a further experiment is TK-10 renal. Conditions: 10 µM unless noted.
Another experiment relates to ACHN renal. Conditions: 10 µM unless noted.
The subject of a further experiment is CAKI-1 renal. As to conditions: 10 µM unless noted.
The next experiment has as its system A498 renal. As to conditions: 10 µM unless noted.
The test system of the next experiment is CCRF-CEM leukemia. Conditions: 10 µM unless noted.
For another experiment, the system named is MOLT-4 leukemia. Conditions: 10 µM unless noted.
The next experiment has as its system SR leukemia. Conditions: 10 µM unless noted.
The subject of a further experiment is SNB-19 CNS. As to conditions: 10 µM unless noted.

On to `COc1cc(/C=C/C(=O)c2c(C)nc3ccccc3c2/C=C/c2ccccc2)cc(OC)c1OC`, for which the growth is -1.3% (active) with HT29 colon; 14.2% with SNB-75 CNS; -14.1% (active) in the experiment with U251 CNS; 20.5% with PC-3 prostate; 8.08% (active) in the experiment with SK-MEL-5 melanoma; 10.5% with UACC-62 melanoma. In addition, the growth in the experiment with LOX IMVI melanoma was -86.7% (active); in the experiment on SK-MEL-28 melanoma, 1.27% (active); with SK-MEL-2 melanoma, -6.78% (active); in the experiment on EKVX NSCLC it was 26.9%; with SN12C renal it was 11.1%; in the experiment on UO-31 renal it was 27.4%. The growth was 10.1% in the experiment on TK-10 renal; -27.4% (active) in the experiment on ACHN renal; 30.8% in the experiment on CAKI-1 renal; 40.6% with A498 renal; 4.76% (active) with CCRF-CEM leukemia; -0.744% (active) in the experiment on MOLT-4 leukemia.

Regarding `Cc1ccc2cccc(Oc3ccc(Nc4ncnc5onc(-c6ccccc6)c45)cc3)c2n1`, the growth is 57.2% in the experiment with HT29 colon; 78.1% in the experiment on SNB-75 CNS; 70% with U251 CNS; 58.5% in the experiment on PC-3 prostate; 46.3% with SK-MEL-5 melanoma; 63.8% in the experiment on UACC-62 melanoma. Also, the growth in the experiment with LOX IMVI melanoma was 56.5%; in the experiment on SK-MEL-28 melanoma, 80.1%; in the experiment on SK-MEL-2 melanoma it was 94%; in the experiment with EKVX NSCLC, 85.5%; in the experiment on SN12C renal it was 83.9%; in the experiment with UO-31 renal it was 55.6%. Besides, the growth was 86.6% in the experiment with TK-10 renal; 80.1% with ACHN renal; 89.2% in the experiment with CAKI-1 renal; 13% with A498 renal; 80.7% with CCRF-CEM leukemia; 72.2% with MOLT-4 leukemia. Also, the growth in the experiment on SR leukemia is 67%.

As to `O=C(Nc1ccc(Cl)cc1F)c1cc(F)ccc1O`, the growth in the experiment on HT29 colon was 10.3%; in the experiment on SNB-75 CNS it was -12.4% (active); with U251 CNS, -4.4% (active); with PC-3 prostate it was 3.1% (active); with SK-MEL-5 melanoma it was -84.4% (active); with UACC-62 melanoma, -7.35% (active). Further, the growth is 9.69% (active) with LOX IMVI melanoma; 7.52% (active) with SK-MEL-28 melanoma; -29.8% (active) with SK-MEL-2 melanoma; 8.76% (active) in the experiment on EKVX NSCLC; 3.23% (active) with SN12C renal; 5.66% (active) in the experiment on UO-31 renal. Besides, the growth in the experiment with TK-10 renal is 14%; in the experiment on ACHN renal, 3.61% (active); with CAKI-1 renal, -14.3% (active); with A498 renal it was -55.6% (active); in the experiment on CCRF-CEM leukemia it was 8.63% (active); in the experiment on MOLT-4 leukemia it was -13.3% (active).

With `CCOC(=O)CSc1c(-c2ccccc2)c2cc(Cl)ccc2[nH]c1=O`, the growth was 105% with HT29 colon; 94.1% with SNB-75 CNS; 108% in the experiment with SNB-19 CNS; 91.9% in the experiment with PC-3 prostate; 92.6% in the experiment with UACC-62 melanoma; 84% in the experiment on LOX IMVI melanoma. Besides, the growth in the experiment on SK-MEL-28 melanoma was 109%; in the experiment with SK-MEL-2 melanoma, 114%; with SN12C renal, 102%; with UO-31 renal it was 86.2%; in the experiment with ACHN renal, 97.6%; in the experiment with CAKI-1 renal it was 92%. Also, the growth with A498 renal is 101%; in the experiment with CCRF-CEM leukemia, 95.7%; with MOLT-4 leukemia it was 88.3%; in the experiment with SR leukemia, 75.8%.

`CCOC(=O)c1cnc2c(C)cccc2c1Nc1ccc(C(C)=O)cc1`: the growth is -67.4% (active) in the experiment on HT29 colon; 32.4% in the experiment on SNB-75 CNS; -81.3% (active) in the experiment on U251 CNS; 12.4% with PC-3 prostate; -91.8% (active) in the experiment with SK-MEL-5 melanoma; 12.3% with UACC-62 melanoma. Moreover, the growth with LOX IMVI melanoma is -88.5% (active); in the experiment with SK-MEL-28 melanoma, -93% (active); with SK-MEL-2 melanoma, -76.2% (active); in the experiment with SN12C renal, 29.9%; in the experiment on UO-31 renal, 13.3%; with TK-10 renal, 10.7%. The growth in the experiment with ACHN renal is 17.7%; in the experiment with CAKI-1 renal it was 12%; in the experiment with A498 renal it was 46.5%; with CCRF-CEM leukemia it was 1.73% (active); in the experiment with MOLT-4 leukemia, -4.17% (active); in the experiment with SR leukemia, -28.5% (active).

For the compound `O=c1nc2sc3nc4ccccc4cc3cc-2s1`, the growth with HT29 colon is 147%; in the experiment on SNB-75 CNS, 116%; in the experiment on SNB-19 CNS, 101%; with SK-MEL-5 melanoma, 100%; in the experiment on UACC-62 melanoma, 116%; in the experiment on LOX IMVI melanoma, 111%. The growth in the experiment with SK-MEL-28 melanoma is 110%; in the experiment with SK-MEL-2 melanoma it was 112%; in the experiment with EKVX NSCLC, 48%; with SN12C renal it was 101%; in the experiment with UO-31 renal, 117%; in the experiment with TK-10 renal, 131%. Besides, the growth in the experiment on ACHN renal is 105%; in the experiment with CAKI-1 renal it was 137%; in the experiment with A498 renal, 94.6%; in the experiment on CCRF-CEM leukemia it was 127%; in the experiment with MOLT-4 leukemia it was 120%; with SR leukemia, 134%.

Consider `CCCCCCn1c(=N)n(CC(O)COc2cccc(C)c2)c2ccccc21` (stereo not drawn), for which the growth in the experiment with HT29 colon was -46.2% (active); in the experiment on SNB-75 CNS it was -92.1% (active); in the experiment on U251 CNS, -75.7% (active); in the experiment with PC-3 prostate, -11% (active); in the experiment on SK-MEL-5 melanoma it was -98.7% (active); in the experiment with UACC-62 melanoma, -72.4% (active). The growth with LOX IMVI melanoma was -86.3% (active); in the experiment on SK-MEL-28 melanoma it was -92.3% (active); with SK-MEL-2 melanoma, -79.7% (active); in the experiment on SN12C renal it was 28.6%; with UO-31 renal, -96.1% (active); in the experiment on TK-10 renal it was -86.4% (active). Besides, the growth is -52.9% (active) with ACHN renal; -21.6% (active) in the experiment with CAKI-1 renal; -13% (active) in the experiment on A498 renal; 1.25% (active) with CCRF-CEM leukemia; -3.39% (active) with MOLT-4 leukemia; -28.5% (active) with SR leukemia.

Consider `COc1ccc(CCN2C(=O)CCSC2=S)cc1OC`, for which the growth with HT29 colon is 107%; in the experiment on SNB-75 CNS, 84.7%; in the experiment on SNB-19 CNS it was 103%; in the experiment with SK-MEL-5 melanoma it was 94.6%; in the experiment on UACC-62 melanoma it was 94.6%; in the experiment with LOX IMVI melanoma it was 91.1%. The growth in the experiment with SK-MEL-28 melanoma was 98.2%; with SK-MEL-2 melanoma, 102%; in the experiment with EKVX NSCLC, 97.4%; in the experiment with SN12C renal it was 92.3%; with UO-31 renal it was 79.2%; in the experiment on TK-10 renal, 61.4%. Also, the growth in the experiment on ACHN renal is 102%; in the experiment on CAKI-1 renal it was 95.2%; in the experiment on A498 renal it was 99.3%; with CCRF-CEM leukemia, 73.6%; in the experiment on MOLT-4 leukemia it was 100%; in the experiment on SR leukemia, 33.2%.

For the origin of these results see PubChem BioAssay (NCI).
